Measurements: PubChem BioAssay AID504697 (The Scripps Research Institute Molecular Screening Center, 2011)
Unmarked numbers belong to inactive results. The source made the active and inactive calls.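 How the source made its calls: active means EC50 at or below 10 µM; inactive means EC50 above 10 µM.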

Test: compound autofluorescence in calcium buffer – biochemical, fluorescence, no RTF in test wells, artefact control for cardiac thin filament activator project, dose response (AID 504697);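 further: emission near 535 nm under roughly 485 nm excitation as for IANBD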
Conditions: compound-only fluorescence in RTF assay buffer with Ca2+ (no RTF in test wells), artifact counterscreen

| SMILES | EC50 |
| --- | --- |
| COc1ccc2ccccc2c1C(O)c1nccn1C (stereo unspecified) | 10.7 µM |
| O=C(Nc1ccccc1)NC1CS(=O)(=O)CC1O (stereo unspecified) | > 71.5 µM |
| C/C(O)=c1/ccc2cccc3nc(C)nc1c23 | > 23.8 µM |
| O=C(O)c1ccc(NC(=S)NC(=O)c2ccc(-c3ccccc3)cc2)cc1 | > 71.5 µM |
| CNC(=S)N1N=C(c2ccc(Br)cc2)CC1c1ccc(N(C)C)cc1 (stereo unspecified) | 51.4 µM |
| O=C(Nc1ccc2c(c1)OCCO2)c1cccc(Cl)c1Cl | > 71.4 µM |
| COCCn1c(=O)c2ccccc2c2ccccc2c1=O | > 71.5 µM |
| CNC(=O)N(O)C1N(C)C(=O)N(CC(=O)OC)C1(C)C (stereo unspecified) | > 71.5 µM |
| N#C/C(=C\c1c[nH]c2ccccc12)C(=O)Nc1ncc(Cc2ccc(Cl)cc2Cl)s1 | > 71.5 µM |
| CCCN1CCc2c(sc(NC(=S)NC(=O)c3ccccc3)c2C#N)C1 | > 71.5 µM |
| O=C1c2cccc3c(N4CCCCC4)ccc(c23)C(=O)N1c1cccc(O)c1 | 5.54 µM (active) |
| COc1ccccc1NC(=O)COC(=O)c1cnc(C)cn1 | > 71.5 µM |
| Fc1ccc(-c2[nH]ncc2CN(CC2CCC2)CC2CCCO2)c(F)c1 (stereo unspecified) | > 71.5 µM |
| Cc1ccc(-c2ccc(OC(=O)c3ccc(=O)[nH]c3)c(C)c2)cc1 | > 71.5 µM |
| Cc1cc(/C=C2\SC(=S)N(C)C2=O)c(C)n1-c1ccccc1O | 15.7 µM |
| S=C(Nc1ccc(N2CCOCC2)cc1)Nc1ccc2nc(-c3ccco3)c(-c3ccco3)nc2c1 | 11.4 µM |
| CCOC(=O)/C(=C\c1c[nH]c2ccccc12)NC(C)=O | > 71.4 µM |
| CCOc1cc(N2CCOCC2)c(OCC)cc1NC(=O)CCS(=O)(=O)c1ccc(Cl)cc1 | > 71.5 µM |

| SMILES | EC50 |
| --- | --- |
| COc1ccc(C(=O)/C=C/c2cn(CC(O)CN3CCN(C)CC3)c3ccccc23)cc1OC (stereo unspecified) | 25.7 µM |
| CCOC(=O)c1sc(-c2ccc(F)cc2)cc1NC(=O)Nc1ccccc1OC | > 71.4 µM |
| CC(=O)Nc1cc(C(=O)NCc2ccco2)ccc1Sc1ccc(F)cc1 | > 71.5 µM |
| COc1ccc(CNC(=O)c2sc(=S)n(-c3ccccc3)c2N)cc1 | > 71.5 µM |
| COc1ccc(C)cc1NC(=O)C12CCC(C)(C(=O)O1)C2(C)C (stereo unspecified) | > 71.5 µM |
| COc1cc(OC)c(C(=O)OC(C)C(=O)Nc2cccc(C(F)(F)F)c2)cc1OC (stereo unspecified) | > 71.5 µM |
| CC1(C)CCN2CCC(C)(C)c3c(O)ccc1c32 | 5.84 µM (active) |
| O=[N+]([O-])c1ccc(/C=C/C2=NN(c3ccccc3)C(c3ccco3)C2)cc1 (stereo unspecified) | 1.04 µM (active) |
| O=C(O)c1ccccc1CSc1nnnn1-c1ccccc1 | > 71.5 µM |
| COc1ccc(C(=O)Nn2cnc3scc(-c4cccs4)c3c2=O)c(O)c1 | > 71.5 µM |
| CC(C)CNC(=S)NC(=O)c1ccccc1Cl | > 71.4 µM |
| Cn1nc(NC(=O)C2CCC2C(=O)O)c2c(F)cccc21 (stereo unspecified) | > 71.5 µM |
| CC(=O)Nc1ccc(N=Cc2nc(-c3ccc(C)cc3)oc2O)cc1 | 20 µM |
| O=C(NCc1ccc(Cl)cc1)C1CCN(c2cnccn2)CC1 | > 71.4 µM |
| N#CC1=C(N)Oc2ccc3ccc(O)cc3c2C1c1ccsc1 (stereo unspecified) | 65.8 µM |
| Cc1sc(NC(=O)CSc2nnc(C(C)C)n2C)c(C#N)c1C | > 71.5 µM |
| CSc1ccc(C2C(C(=O)c3ccco3)=C(O)C(=O)N2c2nnc(SC)s2)cc1 (stereo unspecified) | 0.726 µM (active) |
| O=C(COc1ccccc1F)NC1CC1 | > 71.5 µM |
